# Measured values published in PubChem BioAssay AID1457 (National Center for Advancing Translational Sciences (NCATS), 2008).
# The campaign covered roughly 210,000 compounds. About 730 (0.35%) were called active. Another 1% or so got no clear call; they are omitted. Calls follow the shape of the dose curve; as a rule, active = well fitted inhibition curve with a large enough effect; inconclusive = small, poorly fitted or top-dose-only effect; inactive = no such curve, though single readings can be large or run the other way. The entries come from a sample that favours actives as a whole.
# Test: qHTS Assay for Identifying the Cell-Membrane Permeable IMPase Inhibitors: Potentiation with Lithium;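 also: IP1 builds up when IMPase is blocked and the TR-FRET signal falls; nearly all actives have a fitted effect of over 50% in size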;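 as to activity, negative = IMPase inhibition: plate controls were basal vehicle for no effect and high inhibitor control for full effect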
# Details: CHO-M1 cells, IP1 TR-FRET (IP-One), carbachol + lithium; series mostly up to 59.4 µM; activity, negative = IMPase inhibition: at the top concentration
# Description: NIH Chemical Genomics Center [NCGC]
# NIH Molecular Libraries Probe Production centers Network [MLPCN]
# Assay Submitter (PI): Wei Zheng
# Lithium has been widely used for the treatment of bipolar disorder. But lithium has a narrow therapeutic index and it can cause side effects such as thirst, weight gain, tremor, polyuria and memory problems. Although the mechanism for lithium action in treatment of bipolar disorder is still not fully understood, inhibition of inositol monophosphatase (IMPase) and the subsequent depletion of the inositol pool in living cells have been implicated as the primary therapeutic benefit of lithium therapy. Therefore, a selective IMPase inhibitor with reduced side effects might be a good drug candidate to replace lithium for the treatment of bipolar disorder. Several IMPase inhibitors have been discovered previously. However, they are not suitable for therapeutic use because of their poor cell membrane penetrability or oral bioavailability; the development of new cell-permeable IMPase inhibitors is needed.
# IMPase catalyzes the hydrolysis of inositol-1-phosphate (IP1) to release free inositol. Binding of an agonist to a Gq coupled GPCR results in the activation of PLC, which hydrolyzes the PIP2 to form inositol-1,4,5-trisphosphate (IP3) and diacyl glycerol (DAG). While DAG activates protein kinase C (PKC), IP3 triggers the elevation of intracellular free Ca2+. The IP3 is very rapidly inactivated by hydrolysis to IP2, IP1 and then inositol by a series of enzymes including IMPase. Free inositols are used for synthesis of PI and thus start another inositol cycle.
# To identify new cell-permeable IMPase inhibitors, we developed a cell-based IMPase assay in which the cytosolic IP1 is measured by a time-resolved fluorescence resonance energy transfer (TR-FRET) assay. In this assay, an IP1 specific antibody is used to detect the labeled IP1 tracer. When the cell lysate contains the elevated IP1 due to the inhibition of IMPase, the TR-FRET between the labeled antibody and IP1 tracer is disrupted resulting in a reduction in the total signal. Since the TR-FRET is used, this cell-based assay is a homogenous assay without cell wash and medium change that is suitable for assay miniaturization and HTS. In this particular assay, a small amount of lithium is added to potentiate the response of weak activators.
# NCGC Assay Protocol Summary:
# A Chinese hamster ovary (CHO) cell line stably expressing the M1 receptor (CHO-M1) was obtained from ATCC and maintained in F-12 Kaighn's media (Invitrogen, Carlsbad, CA) supplemented with 10 % FBS, 100 units/ml penicillin, 100 ug/ml streptomycin and 250 ug/ml geneticin at 37C, 5% CO2 in a humidified atmosphere. Before the assay, aliquots of cells were frozen and stored at -135C. The assay was performed in 1536-well format. Data are reported for both the ratio of the two emission wavelengths, and also for the component 'donor' channel, Em2=620. […] AC50 values were determined from concentration-response data modeled with the standard Hill equation.
# (1) Frozen CHO-M1 cells were thaw, washed once with fresh media and resuspended in F12K media containing 10% FBS, 100 units/ml penicillin and 100 ug/ml streptomycin. Cells were plated at 4ul/well (2000 cells) in white, tissue culture treated 1536-well plates, and then cultured at 37C, 5 % CO2 for 16 to 30 hours.
# (2) Add 23 nl/well of compound in DMSO solution. The final titration for each compound was between 0.6 nM and 46 uM.
# (4) Incubation at 37C, 5 % CO2 for 30 min.
# (5) Add 1 ul/well of d2-conjugated IP1 (d2-IP1) and 1 ul/well of Eu+ cryptate conjugated anti-IP1 antibody (Eu+-Ab) prepared in the cell lysis buffer, both from the IP-One kit (Cisbio, MA).
# (6) Incubate at room temperature for 10 minutes.
# (7) Detect the assay plate (Ex = 320, Em1 =665 and Em2 620) in a ViewLux plate reader.
# Potency is read from the fitted curve at half-maximal effect.
Compound,"activity, negative = IMPase inhibition",Potency
CN(C)c1nc(-c2cccnc2)nc(-c2ccc(Cl)cc2)c1C#N,,7.94 µM (active)
Cc1ccc(C)c(S(=O)(=O)N2CC(=O)Nc3ccccc32)c1,21.6% [at 38.3 µM] (inactive),
COc1ccc(-c2nc(-c3ccccc3)oc2Nc2ccc3ccccc3c2)cc1,,inactive
Cn1c(-c2ccco2)nc2cc3ccccc3cc21,-7.17% [at 38.3 µM] (inactive),
COc1cc(OC)c2c(-c3cccc(-c4cccc(N)c4)c3)cc(=O)oc2c1,16.6% (inactive),
Cc1cc(NCc2ccco2)n2c(nc3ccccc32)c1C#N,20.5% [at 38.3 µM] (inactive),
CC(=O)c1sc2nc(SCC(=O)N3CCCCC3)[nH]c(=O)c2c1C,,11.2 µM (active)
COc1cccc([C@@H]2Oc3ccc(Br)cc3C(=O)[C@H]2OC(=O)NCCc2ccc(OC)c(OC)c2)c1,10.1% (inactive),
Cc1ccccc1-c1ccc(C(=O)O)s1,-28.1% (inactive),
COc1cc(C2/C(=C(\O)c3ccc4c(c3)CC(C)O4)C(=O)C(=O)N2Cc2ccco2)ccc1O (stereo not given),-13.8% (inactive),
CCOC(=O)c1c(C)nc(-c2ccccc2)nc1NC(=O)C(C)C,2.09% [at 38.3 µM] (inactive),
COc1ccc2c(c1)O[C@@H](c1ccc3c(c1)OCO3)[C@H](OC(=O)NCCc1ccc(OC)c(OC)c1)C2=O,-14.2% (inactive),
O=C1CN(c2nc(-c3ccccc3)c3cc(Br)ccc3n2)c2ccccc2N1,,12.6 µM (active)
CC(=O)CC(c1ccccc1)C1C(=O)Oc2ccccc2C1=O (stereo not given),,inactive
O=C1C(=O)N(CCN2CCOCC2)C(c2ccccn2)/C1=C(/O)c1ccc(Cl)cc1 (stereo not given),7.49% (inactive),
CC1(OC(=O)c2ccc(Cl)nc2)C(=O)Cc2cc(-c3ccsc3)ncc2C1=O (stereo not given),9.99% (inactive),
CCOC(=O)C1=NO[C@@]2(C=C(Br)C(=O)[C@H]3O[C@H]32)C1,15.8% (inactive),
CCOC(=O)c1c(C)[nH]c2c1-c1ccccc1C(=O)C2=O,12.6% (inactive),
Cc1ccc(NC(=O)O[C@@H]2C(=O)c3cc(Br)ccc3O[C@H]2c2ccc3c(c2)OCO3)cc1Br,9.18% (inactive),
O=C(O)C[C@@H]1NC(=O)[C@H](Cc2ccccc2)NC1=O,-10.9% (inactive),
COc1ccc(-c2nc3c(c4c2C[C@H](c2ccccc2)OC4)CN(S(=O)(=O)c2c(C)noc2C)CC3)c(C)c1,2.36% (inactive),
Cc1sc2ncnc(Sc3nc4ccccc4s3)c2c1C,,14.1 µM (active)
COC(=O)c1sc(=S)n(-c2ccccc2)c1N,25.7% [at 38.3 µM] (inactive),
COc1ccc(-c2c(C)cc3oc(=O)cc(-c4ccccc4)c3c2C)cc1C=O,2.81% (inactive),
C=C1O[C@@](CO)(n2cnc3c(N)ncnc32)[C@H](O)[C@@H]1O,-2.98% (inactive),
